# High-throughput results from PubChem BioAssay.
# A selection: hits, their analogues and other compounds. The true share with any hit is near 3.8%.
# Beta apoptosis – beta cell apoptosis inhibition | INS-1E cytokine-induced death, ATP luminescence, 48 h; percent of positive-control rescue, neutral wells zero | protection from apoptosis, % (concentration not given with the values) | 300,000 compounds, 0.8% hits | AID 435005;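 active = Every replicate reaches about 75%, or at least half do and their mean reaches it too, limit read from the data; inconclusive = At least half of replicates reach the limit but their mean does not; inactive = Under half of replicates reach the limit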;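 note: higher means more ATP so stronger rescue from cytokine killing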
# Jurkat NFkB inh – inhibitors of the PMA/ionomycin-induced NF-kB reporter in Jurkat cells | PMA/ionomycin-induced NF-kB luciferase reporter, luminescence | inhibition, % at 4 µM | 330,000 compounds, 0.53% hits | AID 435003; in the data active = inhibition above about 50%
# Mdm2 MdmX PPI – disrupts the human Mdm2-MdmX interaction; O15151+Q00987; SaOS-2 split-luciferase Mdm2/MdmX complementation, luminescence; inhibition, % at 8 µM; 330,000 compounds, 3% hits; AID 485346;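 active = inhibition of at least 50% at 8 µM in the primary screen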
# 697 NFkB inh – lowers PMA/ionomycin-induced NF-kB signal in 697 B cells; 697 B-cell NF-kB luciferase reporter, 16 h; 330,000 compounds, 0.33% hits; inhibition, % at 4 µM; in the data active = inhibition above about 35%
# NTR1 ag – activates human neurotensin receptor 1; P30989; NTR1-U2OS beta-arrestin-GFP spot imaging, agonist mode; activation, % at 20 µM; 330,000 compounds, 0.17% hits; AID 493036;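 active = activation at or above 40% of the spot to cytoplasm intensity ratio, with at least 20 cells analyzed; inconclusive = wells under 20 cells, flagged as cytotoxic or low count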
# Target sequence (P30989 whole entry, looked up): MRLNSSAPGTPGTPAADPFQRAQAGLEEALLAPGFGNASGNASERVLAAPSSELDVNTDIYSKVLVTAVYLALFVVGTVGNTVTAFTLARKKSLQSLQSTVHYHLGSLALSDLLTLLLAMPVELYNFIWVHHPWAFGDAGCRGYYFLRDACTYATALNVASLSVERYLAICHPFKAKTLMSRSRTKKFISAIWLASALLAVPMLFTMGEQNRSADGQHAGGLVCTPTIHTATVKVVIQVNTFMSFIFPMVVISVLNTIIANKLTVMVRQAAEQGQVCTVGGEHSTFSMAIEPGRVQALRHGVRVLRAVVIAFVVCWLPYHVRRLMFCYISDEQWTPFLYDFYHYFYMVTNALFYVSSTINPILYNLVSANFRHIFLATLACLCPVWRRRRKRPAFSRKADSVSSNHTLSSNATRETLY
# A1 inh – inhibitors of the anti-apoptotic protein A1, read as caspase activation. MEF A1-2A-BIM cells, Caspase-Glo 3/7 luminescence, 3 h; percent of clofoctol response, vehicle zero. 330,000 compounds, 0.066% hits. caspase activation, % (test concentration not listed);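 active = over half of replicate activation scores above 10%, or exactly half above 10 with the replicate mean above 10; inconclusive = replicate mean below 10 yet half the replicates above 10; inactive = over half of replicates below 10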
# Jurkat NFkB conf – inhibitors of the PMA/ionomycin-induced NF-kB reporter in Jurkat cells, retest. shares compounds with Jurkat NFkB inh. Jurkat NF-kB luciferase, 16 h. inhibition, % at 4 µM. 2,700 compounds, 27% hits;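 active = inhibition reaching about 45% at 4 µM in either replicate, limit read from the data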
# Hits are given with their value; . = inactive; ? = inconclusive; / = no result shown.
SMILES,Beta apoptosis,Jurkat NFkB inh,Mdm2 MdmX PPI,697 NFkB inh,NTR1 ag,A1 inh,Jurkat NFkB conf
COc1cc(C2=NOC(C(=O)NCc3cccs3)C2)cc(OC)c1OC (stereo not given),.,50.3,.,.,.,.,.
Cc1noc(C)c1NC(=O)Nc1ccc2c(c1)C(=O)N([C@@H](C)CO)C[C@@H](C)[C@@H](CN(C)Cc1ccc3c(c1)OCO3)O2,.,.,.,.,.,.,/
Cc1[nH]c2ccccc2c1CN1CCC(Cc2ccccc2)CC1,104,.,.,.,.,.,/
NS(=O)(=O)c1ccc(CCNC(=O)COC(=O)C2CCN(c3ccc(C(F)(F)F)cn3)CC2)cc1,.,.,.,.,.,.,/
CCOc1ccc2nc(NCCO)[nH]c2c1,.,.,.,.,.,.,/
Oc1cccc2ccc(/C=C/c3cccs3)nc12,.,.,.,.,.,.,.
CCN(CC)c1ccc(N=Nc2nn(C)c(C)c2[N+](=O)[O-])cc1,.,.,.,.,.,.,.
CCCS(=O)(=O)c1c(S(=O)(=O)CCC)c2c(C)cccn2c1C(N)=O,.,.,.,.,.,.,/
Cc1ccc2nsnc2c1NC(=O)c1ccc([N+](=O)[O-])o1,.,.,.,.,.,.,/
Cc1nnc(NC(=O)c2cc(-c3ccco3)nc3ccccc23)s1,.,.,.,.,.,.,/
CN(C(=O)CSc1nnc(N)s1)C1CCCCC1,.,.,.,.,.,.,/
CCN(c1ccccc1)S(=O)(=O)c1ccc(Cl)c(C(=O)NCc2ccco2)c1,.,.,.,.,.,.,/
CN(C)S(=O)(=O)c1ccc(N2CCCC2)c(C(=O)NCC(=O)Nc2ccc(F)c(F)c2)c1,.,.,.,.,.,.,/
CC(C)CN1CCC(=O)N(CCO)CC1,.,.,.,.,.,.,/
Cc1ccccc1OCCCC(=O)Nc1nccs1,.,.,.,.,.,.,/
COC(=O)c1sc2nc(SCc3ccccc3C)n(N)c(=O)c2c1C,.,.,.,.,.,.,/
CC(=O)c1ccc(OCc2cc(C(=O)NCCc3ccc(Cl)cc3)no2)cc1,.,.,.,.,.,.,/
O=[N+]([O-])c1ccccc1OCc1nc(-c2cccs2)no1,/,.,.,.,.,.,.
COC(=O)C1=C(CS(=O)(=O)c2ccc(Cl)cc2)NC(=O)NC1c1ccc(O)c(OC)c1 (stereo not given),.,.,.,.,.,.,/
CC1CCC(C(C)C)C(OC(=O)C[n+]2cc(-c3ccc(Cl)cc3)n3c2CCC3)C1 (stereo not given),.,.,.,.,.,.,/
Cc1cc(C)n(C(=O)Cn2nc(C)c(Br)c2C)n1,.,.,.,.,.,.,/
O=C(CSc1nnc(-c2cccnc2)o1)Nc1cccc(Cl)c1,.,.,.,.,.,.,/
C=CCOc1ccc2nc(NC(=O)OC)[nH]c2c1,/,72,.,.,.,.,.
O=C(COC(=O)COc1ccc(Br)cc1)NNC(=O)c1ccccc1,.,.,.,.,.,.,/
Cc1ccccc1C(=O)N1CCN(c2ccccn2)CC1,.,.,.,.,.,.,/
SMILES,Beta apoptosis,Jurkat NFkB inh,Mdm2 MdmX PPI,697 NFkB inh,NTR1 ag,A1 inh,Jurkat NFkB conf
COc1ccc(N2CCN(C(=O)c3cc(-c4cccs4)nc4ccccc34)CC2)cc1,.,.,.,.,.,.,/
C=CCN1C(=O)c2ccc(C(=O)N(C)CC(=O)Nc3ccc(OCC)c(OCC)c3)cc2C1=O,.,.,.,.,.,.,/
O=C(COc1ccccc1-c1ccccc1)N/N=C/c1cccc2ccccc12,.,55.6,.,.,.,.,50.7
Cc1nc2cc(NC(=O)c3ccc(Br)s3)ccc2s1,.,.,.,.,.,.,.
CCc1c(C(C)=O)oc2ccc3c(C)cc(=O)oc3c12,.,.,.,.,.,.,/
O=C(N/N=C/c1ccc(Cl)cc1)c1cc(-c2cccnc2)nc2ccccc12,.,65.6,.,.,.,.,.
CC(=O)c1ccc(NC(=O)C2=CC(c3cccs3)=NS(=O)(=O)N2C)cc1,.,.,.,.,.,.,/
O=C(NCCc1ccc(C(F)(F)F)cc1)C1CCC(=O)N(C2CC2)C1 (stereo not given),.,.,.,.,.,.,/
O=C(NCc1nc(-c2ccc(C(F)(F)F)cc2)no1)Nc1ccc(F)cc1F,.,.,.,.,.,.,/
CCN(CCn1cccn1)C(=O)C1CCC(=O)N(CCN2CCOCC2)C1 (stereo not given),.,.,.,.,.,.,/
CCCCCSc1nc2c(cnn2-c2ccc(F)cc2)c(=O)[nH]1,.,.,.,.,.,.,/
CC(=O)NS(=O)(=O)c1ccc(NC(=O)c2cc(-c3cccs3)nc3ccccc23)cc1,.,.,.,.,.,.,/
CC(C)(C)c1ccc(C(=O)NC(=O)COC(=O)c2ccc(Br)o2)cc1,.,.,.,.,.,.,/
Cc1cc(NC(=O)CSc2nc(C(C)(C)C)nc3ccccc23)no1,.,57,.,.,.,.,.
CN(C)S(=O)(=O)c1ccc(NC(=O)CN2CCc3ccccc32)cc1,.,.,.,.,.,.,/
C[C@]12c3[nH]c4ccccc4c3CCN1C(=O)C(CC(=O)NCC13CC4CC(CC(C4)C1)C3)C[C@@H]2C(=O)N1CCCCC1 (stereo not given in full),.,.,.,.,.,.,/
Cc1ccc(-c2cc(C(=O)N3CCCCCC3)no2)cc1,.,.,.,.,.,.,.
Cc1ccc(Nc2nc(-c3ccc(O)c(O)c3)cs2)nc1,/,53.2,.,.,.,/,.
Cc1ccccc1C=Nc1ccccc1C(N)=O,.,54,.,.,.,.,.
C/C(=N\Nc1cccc2cccnc12)c1ccc[nH]1,.,.,.,.,.,.,.
COc1ccc2oc(=N)c(C(=O)Nc3ccccc3Cl)cc2c1,.,.,.,.,.,.,.
COc1ccc(NC(=O)Nc2nnc(C(C)(C)C)s2)cc1,.,.,.,.,.,.,/
Nc1ccc(C(=O)Nc2nc3ccccc3s2)cc1,.,.,.,.,.,.,.
Cc1nc2ccc(NC(=O)c3cc(Cl)ccn3)cc2s1,.,.,.,.,.,.,.
Cc1ccc(Nc2nnc(SC3CCOC3=O)s2)cc1 (stereo not given),.,.,.,.,.,.,/
SMILES,Beta apoptosis,Jurkat NFkB inh,Mdm2 MdmX PPI,697 NFkB inh,NTR1 ag,A1 inh,Jurkat NFkB conf
CNC(=S)N(CCN(C)C)Cc1cc2cc3c(cc2[nH]c1=O)OCO3,.,.,.,.,.,.,/
CN1CCOc2ccc(S(=O)(=O)NCCc3ccc(Cl)cc3)cc21,.,.,.,.,.,.,/
c1csc(CNc2ncnc3sccc23)c1,80,.,.,.,.,.,/
COc1ccc(CNC(=O)C[C@H]2C[C@H](C(=O)N(C(C)C)C(C)C)[C@@]3(C)c4[nH]c5ccc(Cl)cc5c4CCN3C2=O)cc1OC,/,/,.,.,.,/,/
CCN1C(=O)C(=O)N(CC(=O)N2CCC(C)Sc3ccccc32)C1=O (stereo not given),.,.,.,.,.,.,/
O=C(COC(=O)COc1ccc(Br)cc1)NCc1ccccc1,.,.,.,.,.,.,/
